These are literature values, as cited in PubChem BioAssay AID977610.

Among all 3,600 compounds or so, about 3,600 (100%) were called active. Cut-off not given; nearly all actives show Ki up to about 18000 µM. The set was probably picked from earlier hits. Some of the results follow. Numbered stars: 1 amine (or outer) side, 2 acyl side, 3 side chain; on linkers, the order of the positions; unused ones are H or OH. Where a SMILES comes first, the peptide text is derived from it. Square brackets hold non-standard residues; d marks the D form. Residues, ends and D or L forms follow the SMILES beside them. Peptide text beside a SMILES is read from it. [ ]: non-standard residue; d: D form. X2 = O=C([C@H](Cc1ccc(O[P+](O)(O)O)cc1)N[*:1])[*:2]; Orn(CH(NH2)2) = NC(N)NCCC[C@H](N)C(=O)O

The series is described as follows: PubChem AID 977610. To be noted: PDB protein-ligand complexes, literature Ki.

Turning to `C[C@@H]1N[C@@H](c2cn(-c3ccccc3)nn2)[C@H](O)[C@@H]1O`, the Ki (protein: Alpha-L-fucosidase Fuc2970, PDB entry 4pee) is 0.0048 µM (active). Take `NCCCC[C@H](N[C@@H](CCc1ccccc1)C(=O)O)C(=O)N1CC=C[C@H]1C(=O)O`: the Ki (protein: human somatic angiontensin-I converting enzyme N domain, PDB entry 2c6n) is 0.131 µM (active). For `N[C@@H](CCc1ccccc1)[P+](O)(O)C[C@@H](Cc1ccccc1)C(O)O`, the Ki (protein: Aminopeptidase N, PDB entry 4qme) was 0.302 µM (active). With `NCc1ccc(C[C@H](C[P+](O)(O)[C@@H](N)CCc2ccccc2)C(=O)O)cc1`, the inhibitory constant (Ki) (protein: Aminopeptidase N, PDB entry 4qhp) was 0.009 µM (active). Take `NCc1cccc(C[C@H](C[P+](O)(O)[C@@H](N)CCc2ccccc2)C(=O)O)c1`: the inhibitory constant (Ki) (protein: Aminopeptidase N, PDB entry 4quo) is 0.012 µM (active). For the molecule `N[C@@H](CCc1cccnc1)[P+](O)(O)C[C@@H](Cc1ccccc1)C(=O)O`, the Ki (protein: Aminopeptidase N, PDB entry 4qir) is 0.112 µM (active). In the case of `Cc1ccc(-c2cnc([C@@H](O)CCCCCCc3ccccc3)o2)nc1`, where the note is “protein: Fatty-acid amide hydrolase 1 (L192F, F194Y, A377T, S435N, I491V, V495M mutation), PDB entry 4j5p”, the inhibition constant (Ki) was 0.012 µM (active). Regarding `O=C(O)c1cccc(-c2cnc([C@@H](O)CCc3ccc(-c4ccccc4)cc3)o2)n1`, where the note is “protein: Humanized Variant of Fatty Acid Amide Hydrolase (L192F, F194Y, A377T, S435N, I491V, V495M), PDB entry 3k83”, the inhibition constant (Ki) was 0.022 µM (active).

Take `O=C(O)c1cccc(-c2cnc([C@@H](O)CCCCCCc3ccccc3)o2)n1`: the inhibition constant (Ki) (protein: Humanized Variant of Fatty Acid Amide Hydrolase (L192F, F194Y, A377T, S435N, I491V, V495M), PDB entry 3k7f) is 0.02 µM (active). `O=C1CC(NC(=O)c2c(Cl)cccc2Cl)=CC=N1`: the inhibitory constant (Ki) is, setting by setting: (protein: Non-receptor tyrosine-protein kinase TYK2 (D1023N mutation), PDB entry 4gfo) 0.24 µM (active); (protein: Tyrosine-protein kinase JAK2, PDB entry 4gfm) 0.06 µM (active). Take `CC(=O)N[C@@H](CCCNC(N)N)C(=O)N[C@@H](Cc1c[nH]c2ccccc12)C(=O)N[C@H]1CCCCCCCNC(=O)[C@@H]2CCCN2C(=O)[C@H](CCCNC(N)N)NC(=O)[C@H](C)NC(=O)[C@@H]2CCCN2C(=O)[C@H](Cc2ccccc2)NC1=O`: the Ki (protein: Menin, PDB entry 4i80) was 0.0238 µM (active). Consider `Oc1ccc(Br)cc1/C=C/S(O)(O)O`, for which the Ki (protein: CARBONIC ANHYDRASE 2, PDB entry 4bcw) was 100 µM (active).

Consider `CC(C)C[C@@H](N)[C@H](O)C(=O)N[C@H](C(=O)N[C@H](C(=O)N[C@@H](CC(=O)O)C(=O)O)C(C)C)C(C)C`, for which the Ki (protein: Glutamyl aminopeptidase, PDB entry 4kx8) was 0.074 µM (active). For the molecule `O=[N+]([O-])c1ccc2n[nH]nc2c1`, the Ki (protein: KEMP ELIMINASE HG3.17 (V6I, Q37K, K50Q, G82A, M84C, S89N, Q90F, T105I, A125T, T142N, T208M, S265T, F267M, W275A, R276F,, PDB entry 4bs0) is 2 µM (active).

Turning to `CSCC[C@H](NC(=O)[C@H](CO)NC(=O)[C@H](CCC(N)=O)NC(=O)[C@H](CCCN=C(N)N)NC(=O)[C@H](CS)NC(=O)[C@@H](N)[C@@H](C)O)C(=O)N[C@@H](CS)C(=O)N[C@H](C(=O)N[C@@H](C)C(=O)N[C@@H](CCCN=C(N)N)C(=O)O)[C@@H](C)O` (tested in a mixture with another compound) (H-TCRQSMCTAR-OH), the Ki (protein: urokinase-type plasminogen activator (uPA), PDB entry 4mnv) was 11.6 µM (active). Regarding H-SRWQTSII-OH, under “protein: CFTR Associated Ligand (CAL) PDZ domain, PDB entry 4k6y”, the Ki was 14.8 µM (active). For H-RWQDTRL-OH, the inhibition constant Ki (protein: CFTR Associated Ligand (CAL) PDZ domain, PDB entry 4k75) was 56.2 µM (active). On to `CNc1nc2c(CC[C@H]3O[C@@H](OC)[C@H](O)[C@@H]3OC)c3nc(N)[nH]c(=O)c3cc2[nH]1`, for which the inhibitory constant (Ki) (protein: tRNA guanine transglycosylase (TGT), PDB entry 4kwo) was 0.353 µM (active). Take `Cc1nnc(CNCCN2C(O)c3cccc4c(N(C)C)ccc(c34)C2O)s1` (stereo not drawn): the inhibitory constant (Ki) (protein: insect beta-N-acetyl-D-hexosaminidase OfHex1, PDB entry 3wmc) is 0.31 µM (active). In the case of `Cc1nnc(CNCCN2C(O)c3cccc4cccc(c34)C2O)s1` (stereo not drawn), for the setting “protein: insect beta-N-acetyl-D-hexosaminidase OfHex1, PDB entry 3wmb”, the inhibitory constant (Ki) was 4.28 µM (active).

With `CC(=O)N[C@@H](Cc1ccc(O[P+](O)(O)O)cc1)C(=O)N[C@H](C(=O)N1CCC[C@H]1C(=O)N[C@@H](CCC(=O)O)C(=O)N1CCC[C@H]1C(N)=O)[C@@H](C)O` (Ac-[X2]TPEP-NH2), where the note is “protein: E3 ubiquitin-protein ligase CBL, PDB entry 4gpl”, the Ki was 1.3 µM (active). `N[C@H](C(=O)O)[C@@H]1N=C(C(=O)O)CCS1`: the Ki (protein: AmpC Beta-Lactamase, PDB entry 4old) is 2000 µM (active). Take `C=C1CS[C@H]([C@H](N)C(=O)O)N=C1C(=O)O`: the Ki (protein: AmpC Beta-Lactamase, PDB entry 4okp) was 2000 µM (active). For the molecule `Cc1ccc(NC(=O)c2cccc(C(F)(F)F)c2)cc1-c1ccc2nc(NC3CC3)ncc2c1`, the Ki (protein: Mitogen-activated protein kinase 1 (Q103A, C164L mutation), PDB entry 4i5h) is 0.002 µM (active). As to `Cc1cccc(Nc2cc(S(O)(O)O)c(N)c3c2C(=O)c2ccccc2C3=O)c1`, the inhibition constant (Ki) (protein: ecto-nucleoside triphosphate diphosphohydrolase 2, RnNTPDase2, PDB entry 4cd1) was 12.8 µM (active). Take `CCCCCC(=O)O[C@@H](CO)CO[P+](O)(O)OCC[N+](C)(C)C`: the Ki (protein: Avermectin-sensitive glutamate-gated chloride channel GluCl alpha, PDB entry 4tnw) was 167 µM (active). For `Nc1ncnc2c(CN3C[C@H](O)[C@H](O)[C@H]3CO)c[nH]c12`, where the note is “protein: Inosine-adenosine-guanosine-nucleoside hydrolase, PDB entry 4i71”, the Ki was 0.018 µM (active). On to `Nc1ncnc2c([C@@H]3N[C@H](CO)[C@@H](O)[C@H]3O)c[nH]c12`, for which the inhibitory constant (Ki) (protein: Inosine-adenosine-guanosine-nucleoside hydrolase, PDB entry 4i72) is 0.0009 µM (active). `Nc1ncnc2c(CN3C[C@H](CSCC[C@H](N)C(=O)O)[C@@H](O)C3)c[nH]c12`: the Ki (protein: 5'-methylthioadenosine/S-adenosylhomocysteine nucleosidase, PDB entry 4f3k) was 6.9e-05 µM (active). Regarding `O=c1[nH]cnc2c(CN3C[C@H](O)[C@H](O)[C@H]3CO)csc12`, the inhibition constant Ki (protein: Inosine-adenosine-guanosine-nucleoside hydrolase, PDB entry 4i73) is 0.19 µM (active) and the Ki (protein: Inosine-adenosine-guanosine-nucleoside hydrolase, PDB entry 4i74) was 0.19 µM (active). With `CSCC[C@H](NC(=O)[C@H](C)N)C(=O)N[C@@H](CCCNC(N)N)C(=O)N[C@H](C(=O)O)C(C)C` (H-AM[Orn(CH(NH2)2)]V-OH), the Ki (protein: E3 ubiquitin-protein ligase XIAP (C202A, C213G mutation), PDB entry 4j48) is 2.41 µM (active).

In general, Ki refers to a measure of affinity in units of concentration, obtained from inhibition or displacement.
